# Vaccinia mCherry: inhibitors of vaccinia virus infection (mCherry reporter signal); AID 720579; Vaccinia virus mCherry reporter infection, fluorescence; 0.63% of 310,000 active; Potency, µM (doses to about 36.5 µM), inactives show top-dose activity change, negative = inhibition, actives largely listed as inhibitors; calls by dose curve; tested in A549 cells; note: potency is the fitted concentration of half-maximal effect; nearly all actives have a fitted effect of over 35% in size
# Sm TGR inh: blocks Schistosoma mansoni thioredoxin glutathione reductase; Q962Y6; purified TGR, DTNB reduction, TNB absorbance 405 nm; Potency, µM (top dose mostly 114 µM), without a hit: at the top dose activity change, negative = inhibition, hits mostly inhibitors; 3% of 360,000 active; note: potency is the fitted concentration of half-maximal effect; nearly all actives have a fitted effect of over 60% in size
#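 First, TGR (20 nM dispensed) and NADPH were mixed with compound. Second, a 15 min room-temperature incubation followed. Third, further NADPH and then DTNB were added to start the reaction. Finally, TNB absorbance was monitored kinetically.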
# Vaccinia Venus: inhibitors of vaccinia virus (Venus reporter). Vaccinia virus Venus reporter expression, fluorescence. Potency, µM (top dose mostly 36.5 µM), without a hit: top-dose activity change, negative = inhibition, actives largely listed as inhibitors. 0.46% of 330,000 active. AID 720580; calls by dose curve; tested in A549 cells; note: potency is the fitted concentration of half-maximal effect; nearly all actives have a fitted effect of over 30% in size
# HCMV inh: human cytomegalovirus inhibition. HFF cells, HCMV-luciferase reporter, 72 h; stronger effect = lower value. activity change, negative = inhibition, % at 57.5 µM. 4.5% of 410,000 active; in the data active = activity change below about -60%; inconclusive = no clear call, values can overlap the other calls; inactive = above about -39%
#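 Steps: HFFs plated, 16 h 37C; compounds added; HCMV-luciferase added to MOI 1 PFU/cell; 72 h 37C; OneGlo reagent, 5 min room temperature; luminescence read, normalized to controls.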
# HCV inhibitor: HCV inhibition; Potency, µM (top dose mostly 41.8 µM), without a hit: top-dose activity change, negative = inhibition, actives largely listed as inhibitors; 3.4% of 340,000 active; Huh7.5.1 HCVcc-Cre infection, luciferase reporter, 44 h; note: potency is the fitted concentration of half-maximal effect
#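 A cell-based infection assay in which seeded cells (1,000 per well) receive test compound after 4 h, are inoculated with HCVcc-Cre at approximately 0.5 moi, and are incubated 44 h before luminescence detection.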
# FMDV antiviral: foot and mouth disease virus antiviral activity. AID 1159524. 1.2% of 410,000 active. Potency, µM (doses to about 57.9 µM), without a hit: at the top dose activity change, negative = inhibition, hits mostly inhibitors. FMDV antiviral cell-based qHTS; calls by dose curve; tested in HEK293T cells; note: read-out not given here; potency is the fitted concentration of half-maximal effect; nearly all actives have a fitted effect of over 45% in size
# The depositor's hits bear a star; i = inactive; ? = inconclusive; / = no result given; [ ] = dose if it differs, or a comment. The list is not random: actives were taken first. Their share in the collection is about 9.3%. Unless noted, calls come from the whole dose curve; as a rule, active = well fitted curve in the direction sought with a large enough effect; inconclusive = small, poorly fitted or top-dose-only effect, or another doubt; inactive = no such curve, though single readings can be large; an effect the other way counts as inactive or inconclusive. % is set by controls: 0 for no effect and ±100 for the full control effect.
SMILES,Vaccinia mCherry,Sm TGR inh,Vaccinia Venus,HCMV inh,HCV inhibitor,FMDV antiviral
CCN(CC)CCOC(=O)c1ccc(NC(=O)c2nn(C)c3c2COc2ccccc2-3)cc1,?,-4%,?,-87*,/,13%
CCCNC(=O)CS(=O)(=O)Cc1nc(-c2ccccc2C)oc1C,i,50µM*,-20%,5,?,-13%
CCS(=O)(=O)Nc1ccc(C2=NN(C(=O)c3ccccc3)C(c3cccs3)C2)cc1 (stereo not given),-2%[7.34 µM],-14%,0%[7.34 µM],0,-27%,?
ON/C=N/C(=S)Nc1ncc(C(F)(F)F)cc1Cl,i,17%,-3%,-32,0%,-2%
CC(C)Oc1ccc(CNC(=O)CCCn2c(=O)c3cccn3c3ccccc32)cc1,-25%,-16%,-20%,-11,/,-18%
CC1(C)N=C(N)N=C(N)N1c1ccc(C(=O)O)cc1,/,11%,/,/,/,/
Cc1ccc(O)c(C(CC(=O)NCC2(c3ccccc3)CCCC2)c2ccccc2)c1 (stereo not given),-19%,-3%,-11%,-99*,/,?
COc1ccc(OC)c(NC(=O)Cn2c(=O)cc(C)c3c(C)nn(-c4cccc(Cl)c4C)c32)c1,?,-9%,?,?,/,-30%
CC(C)(C)c1nnc(NC(=O)C2CC(=O)N(CCc3ccc(F)cc3)C2)s1 (stereo not given),-28%,1%,-17%,24,-16%,-18%
Cc1c(NC(=O)c2ccc3c(c2)C(=O)N(CC2CCCO2)C3=O)cccc1C(=O)O (stereo not given),i,5%,-3%,-4,17%,-20%
O=C(NNc1c([N+](=O)[O-])cc(C(F)(F)F)cc1[N+](=O)[O-])c1ccco1,/,-7%,/,-11,4%,32µM*
CC(=O)Nc1ccc(NC(=O)COC(=O)C2(c3ccc(Cl)cc3)CCCC2)cc1,i,1%,-26%,?,?,28µM*
FC(F)(F)c1ccc(Sc2n[nH]c(C(F)(F)F)n2)nc1,-2%[7.34 µM],14%,-1%[7.34 µM],2,11%,?
CC1(C)CC[C@]2(C(=O)O)[C@H](O)C[C@]3(C)C(=CCC4[C@@]5(C)C[C@H](O)[C@H](O)[C@@](C)(CO)C5CC[C@]43C)[C@@H]2C1 (stereo not given in full),i,-1%,-2%,-20,-1%,-20%
COc1ccc(/C(C)=N/Nc2nc3ccccc3nc2C)cc1,?,-31%,-4%,-1,13µM*,0%
O=[N+]([O-])c1cc(-c2nnc(C34CC5CC(CC(C5)C3)C4)o2)cc([N+](=O)[O-])c1,-9%,11%,-10%,46,-21%,-20%
CNc1ccc2ncc(-c3cccc(C(=O)N(C)C)c3)n2n1,0%,/,-18%,-75*,/,-4%
Cc1ccc(C2=NN(S(=O)(=O)c3ccccc3)C(c3ccco3)C2)cc1 (stereo not given),/,0%,/,?,13µM*,-27%
O=c1c2sc3ccccc3c2n(Cc2cccc(Cl)c2)c(=O)n1Cc1ccco1,-8%,?,-10%,-12,/,-11%
CCOC(=O)C1CCN(C(=O)COC(=O)CSc2ccc([N+](=O)[O-])cc2)CC1,i,-6%,-15%,-18,-15%,-9%
CC(C)c1ccc(OCc2cc(=O)n3c(-c4ccccc4)csc3n2)cc1,-8%,-3%,-16%,-19,/,-7%
CNC(=O)Nc1cccc(-c2cc(-c3c(Cl)cccc3Cl)no2)c1,-8%,2%,-15%,-74*,-24%,-25%
Cn1c(/C=C/c2ccccc2)nc2ccccc2c1=O,?,-18%,-28%,-21,?,21%
C[C@H]1O[C@@H](O[C@H]2[C@@H](O)C[C@H](O[C@H]3[C@@H](O)C[C@H](O[C@H]4CC[C@@]5(C)[C@H](CC[C@@H]6[C@@H]5C[C@@H](O)[C@]5(C)[C@@H](C7=CC(=O)OC7)CC[C@]65O)C4)O[C@@H]3C)O[C@@H]2C)C[C@H](O)[C@@H]1O,?,31%,0.28µM*,-100*,?,?
COC(=O)c1ccc(NC(=O)C2CCN(C(=O)c3cc(OC)c(OC)c(OC)c3)CC2)cc1,-1%,3%,-18%,-101*,9%,-7%
SMILES,Vaccinia mCherry,Sm TGR inh,Vaccinia Venus,HCMV inh,HCV inhibitor,FMDV antiviral
Cc1cccc(-n2c(O)c(C=Nc3ccccc3O)c3ccccc3c2=O)n1,-22%,-31%,5%,-64*,?,-21%
O=C(O)c1cccnc1C(=O)O,7%,1%,2%,/,0.71µM*,-13%
COc1ccc(NC(=O)Cn2nnc(C(=O)Nc3ccc(F)c(Cl)c3)c2N)cc1,-15%,6%,-9%,-4,12%,-5%
COc1ccc(N(CC(=O)NCc2ccccc2Cl)S(=O)(=O)c2c(C)noc2C)cc1,/,0%,/,-34,?,?
Cn1c(=O)[nH]c(=O)c2c1nc(CN1CCOCC1)n2Cc1ccccc1,/,2%,/,44,16%,16%
COc1ccc(-n2c(N)c(C(=O)NCc3ccco3)c3nc4ccccc4nc32)cc1OC,?,40µM*,-9%,-81*,?,-10%
CCOC(=O)c1c(NC(=O)c2ccc(S(=O)(=O)N(C)C)cc2)sc2c1CCN(C)C2,i,-11%,?,?,/,-4%
O=[N+]([O-])c1ccc(C2Oc3ccccc3C3CC(c4ccccc4)=NN32)s1 (stereo not given),/,40µM*,/,/,?,/
Cc1ccc(SCCN)cc1C,-1%,-5%,-10%,-10,17%,-4%
COc1ccc(C(=O)/C=C/c2ccc(O)cc2)cc1,i,-4%,-5%,33,-27%,30%
O=C(NCC1CCCO1)C(c1ccc(F)cc1)N(Cc1ccc(F)cc1)C(=O)Cn1nnc(-c2cccs2)n1 (stereo not given),-1%,5%,-19%,-22,2.5µM*,13%
COC1C(O)C(OC2CC[C@]3(C=O)C4C(OC(C)=O)C[C@@]5(C)C(C6=CC(=O)OC6)CC[C@]5(O)C4CC[C@]3(O)C2)OC(C)C1OC(C)=O (stereo not given in full),-8%,/,-4%,/,/,-8%
NNC(=O)c1[nH]c2ccc(Br)cc2c1-c1ccccc1,?,-6%,?,-96*,4%,-24%
CCc1ccc(NC(=O)C2CCN(c3ncnc4c3nc3n4CCCCC3)CC2)cc1,-4%,-12%,-9%,-73*,?,?
CCC(C)(C)NC(=O)CN(Cc1ccc2c(c1)OCO2)C(=O)CCC(=O)Nc1nccs1,i,6%,-18%,36,3%,-14%
CCOC(=O)C1=C(CC)Nc2ccccc2N=C1NC(=O)c1ccc(OC)c(S(=O)(=O)N2CCOCC2)c1,/,/,/,39,-1%,-8%
CSCCC(NS(=O)(=O)c1ccc(Cl)cc1)C(=O)OCc1c(Cl)cccc1Cl (stereo not given),-1%,0%,-16%,-6,?,-29%
COc1ccc(C)cc1NC(=O)CN1C(=O)c2ccccc2S1(=O)=O,1%,-3%,6%,-60*,-6%,-14%
COc1cc2c(cc1OC)C13CCN4CC5=CCOC6CC(=O)N2C1C6C5C3C4 (stereo not given) (tested in a mixture with another compound),i,/,6%,10,6%,4%
O=C(CSc1nnc(-c2ccc(F)cc2)c2ccccc12)Nc1c(F)cccc1F,/,8%,/,-83*,-21%,-10%
CCCCC(=O)Nc1ccc(C(=O)c2ccccc2)cc1,-19%,/,-22%,77,-14%,22%
CCOC(=O)c1ccccc1NC(=O)N1CCc2c(sc(C)c2CC)C1c1ccccc1 (stereo not given),-15%,7%,-4%,-7,/,-18%
CCOc1ccccc1NC(=O)COC(=O)/C=C/c1ccc(OC)c(OC)c1,-18%,6%,-16%,?,?,18µM*
O=C1NC(=S)N/C1=C/c1cccc([N+](=O)[O-])c1O,-14%,5%,-11%,47,-2%,-15%
CCOC(=O)CN(c1ccccn1)S(=O)(=O)c1ccccc1,-18%,3%,-10%,54,-8%,13%
